Results published in ChEMBL document CHEMBL3433997, “St. Jude Leishmania screening dataset” (2016).

Tests used:
Assay type in all cases: functional
[1] = target: Solute carrier family 2, facilitated glucose transporter member 1 (Homo sapiens) (UniProt P11166); test: ST_JUDE_LEISH: Cytotoxicity at 2uM final concentration against transgenic Leishmania Mexicana promastigotes LmGLUT1 that are glucose transport deficient and complemented with the human glucose transporter GLUT1. Activity is measured by DNA content using SYBR green in vitro
Solute carrier family 2, facilitated glucose transporter member 1 (Homo sapiens), sequence (P11166 whole entry): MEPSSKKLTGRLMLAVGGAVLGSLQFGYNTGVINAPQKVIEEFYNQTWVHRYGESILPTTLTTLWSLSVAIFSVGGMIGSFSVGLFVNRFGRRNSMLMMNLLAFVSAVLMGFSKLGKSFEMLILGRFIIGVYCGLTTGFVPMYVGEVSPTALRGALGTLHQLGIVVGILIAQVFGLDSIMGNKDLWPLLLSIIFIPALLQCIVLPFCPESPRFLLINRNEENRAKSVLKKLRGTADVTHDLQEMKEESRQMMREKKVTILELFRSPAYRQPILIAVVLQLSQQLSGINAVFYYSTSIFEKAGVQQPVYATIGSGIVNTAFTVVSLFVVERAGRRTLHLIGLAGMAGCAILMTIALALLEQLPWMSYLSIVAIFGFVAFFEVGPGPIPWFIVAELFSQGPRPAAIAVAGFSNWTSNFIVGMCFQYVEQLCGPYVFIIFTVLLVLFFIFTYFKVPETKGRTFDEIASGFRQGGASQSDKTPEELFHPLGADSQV

[2] = target: Hexose transporter 1 (Plasmodium falciparum) (UniProt O97467); test: ST_JUDE_LEISH: Cytotoxicity at 2uM final concentration against transgenic Leishmania Mexicana promastigotes LmPfHT that are glucose transport deficient and complemented with the Plasmodium falciparum hexose transporter. Activity is measured by DNA content using SYBR green in vitro
[3] = target: Glucose transporter (Leishmania mexicana) (UniProt O61059); test: ST_JUDE_LEISH: Cytotoxicity at 2uM final concentration against transgenic Leishmania Mexicana promastigotes LmGT2 that are glucose transport deficient and complemented with the L. Mexicana glucose transporter 2. Activity is measured by DNA content using SYBR green in vitro

Compound | inhibition [1] | inhibition [2] | inhibition [3]
N=C(N)NN=Cc1c2ccc(Cl)cc2c(Cl)c2ccc(Cl)cc12 | 83.8% | 23.8% | 61.9%
Cc1cc(N2CCCC2)nc(Nc2ccc(NC(=O)c3ccccc3)cc2)n1 | 1.14% | 6.69% | 3.09%
CC(Cc1ccc(COc2ccc(CC(CO)NCCc3cccc(Cl)c3)cc2)cc1)NCCc1cccc(Cl)c1 (stereo not drawn) | 51.7% | 38.4% | 69.3%
COc1cc(F)c2ncc(Cl)c(CCN3CCC(NCc4ccc5c(c4)OCCO5)CC3)c2c1 | 41.6% | 54.6% | 68.8%
CC(=O)Nc1ccc(C(=O)N2CCN(c3ccnc4cc(Cl)ccc34)CC2)cc1 | 1.26% | -0.89% | -0.23%
COc1ccc(-n2ccnc2SCC(=O)Nc2cc(Cl)ccc2OC)c(OC)c1 | 2.64% | -0.3% | 4.9%
Cc1cc(NCCC(=O)NCCOc2ccccc2)nc(Nc2ccccc2)n1 | 5.24% | 4.64% | 0.05%
CCOc1cc(C(=O)NC2CCN(Cc3ccccc3)CC2)ccc1-c1nc2cc(Cl)c(F)cc2[nH]1 | 3.61% | 2.49% | 3.19%
Fc1ccc2[nH]c(-c3cccc(-c4ccc(CN5CCN(c6cnccn6)CC5)cc4)c3)nc2c1 | 14.3% | 12.5% | 8.14%
CN1CCC[C@H]1COc1ccc(CN2CC[C@H](NC(=O)c3ccc(Cl)c(Cl)c3)C2)cc1Cl | 1.83% | 0.86% | -0.76%
COc1ccc(C23Oc4cc(OC)cc(OC)c4C2(O)C2(CC3c3ccccc3)SCCCS2)cc1 (stereo not drawn) | 0.76% | -0.16% | 1.15%
O=C(NCCCN1CCCCC1)c1cccc(Nc2nccc(Nc3ccc(Oc4ccccc4)cc3)n2)c1 | -2.69% | -2.52% | -2.53%
COc1ccc2nccc([C@@H](O)CN3CCC(NCc4cc5cccc6c5n(c4=O)CCC6)CC3)c2c1 | 2.12% | 2.16% | 2.27%
CS(=O)(=O)CCNCc1ccc(-c2ccc3ncnc(Nc4ccc(OCc5ccccc5)c(Cl)c4)c3c2)o1 | -0.18% | -1.51% | -1.49%
Cc1cc(CNCCCCCCNCc2ccc(Cl)cc2)ccc1O | 9.89% | 7.77% | 9.18%
CC(C)C[C@H](NC(=O)c1ccc(OCCN2CCOCC2)cc1)C(=O)NC(/C=N/N1CCCC1=O)C(C)C (stereo partly drawn) | 2.27% | 3.56% | 2.49%
CSc1nnc2n(Cc3ccccc3)c(=O)c3c(n12)-c1ccccc1CC31CCCCC1 | 2.53% | 0.86% | 0.02%
COc1ccc(-c2ccc(CN(C)C3CCC(NC(=O)c4cc5ccccc5[nH]4)CC3)cc2)cn1 (stereo not drawn) | -1.44% | -1.14% | -1.54%
CN1CCCN(Cc2ccc(-c3cccc(NC(=O)c4ccc(F)cc4)c3)cc2)CC1 | 19.9% | 13.8% | 12.4%
CC(C)c1ccc(NC(=O)c2ccc(CN3CCCN(Cc4cccc(O)c4)CC3)cc2)cc1 | 2.95% | 4.76% | 5.15%
Cc1cc(OCCCN2CCC(NS(=O)(=O)c3cccc(Br)c3)CC2)c2ccccc2n1 | 10.9% | 9.48% | 9.99%
COc1ccc(-c2ccc(NC(=O)c3ccc(C#N)cc3)cc2)cc1CN1CCN(C)CC1 | 4.24% | 1.9% | 2.76%
CCN(CCCN1CCCCC1)c1cc(C)nc(Nc2ccc(C(F)(F)F)cc2)n1 | 3.6% | 3.63% | 3.9%
COc1cc(C(=O)NC2CCN(Cc3ccccc3)CC2)ccc1-c1nc2cc(Cl)c(C)cc2[nH]1 | 10.1% | 9.26% | 5.5%

Compound | inhibition [1] | inhibition [2] | inhibition [3]
Cc1ccc(Cl)cc1NC(=O)c1c(-c2ccccc2Cl)noc1C | -0.47% | -1.54% | -0.61%
O=C(Cn1c(=O)cnc2ccccc21)Nc1cccc(C(=O)Nc2cccc(C(F)(F)F)c2)c1 | 1.09% | 3.37% | 1.93%
Cc1cc(NCCc2ccc(O)cc2)nc(NCC(c2ccccc2)c2ccccc2)n1 | 12.9% | 8.92% | 5.19%
O=C(CN(c1cccc(C(F)(F)F)c1)S(=O)(=O)c1ccc(Cl)cc1)NCCC(c1ccccc1)c1ccccc1 | -0.18% | -0.47% | -2.89%
CCN(C)CCCn1c(N(C)C)nc2cc(-n3cnc4cc(-c5ccc(Cl)cc5)sc4c3=O)ccc21 | 8.73% | 10.9% | 3.62%
COc1ccccc1C1CCN(C2CCC(NC(=O)/C=C/c3cccc(Cl)c3)CC2)CC1 (stereo not drawn) | 3.59% | 0.95% | -0.85%
O=C1C(c2ccccc2)=C(Nc2ccc(Cl)cc2)c2ccccc21 | 1.6% | 1.45% | 2.61%
O=C(/C=C/c1cccc(Cl)c1)Nc1ccc2nc(CN3CCCC3)ccc2c1 | 3.42% | 5.45% | 3.23%
O=C(N[C@@H](CC1CCCCC1)C(=O)NCCN1CCCCC1)c1ccc(O)c(-c2cccc(C(F)(F)F)c2)c1 | 2.41% | 3.95% | -0.49%
CC(C)Cc1c(O)nc(SCCN2CCOCC2)[nH]c1=O | -0.96% | 1.54% | -0.43%
COC(=O)c1cccc(CNCc2ccc(-c3ccc(-c4nc5cccc(C)c5[nH]4)cc3)cc2)c1 | 6.68% | 1.95% | 1.08%
OCC1CCCCN1Cc1cccc(-c2cccc(-c3nc4ccccc4[nH]3)c2)c1 (stereo not drawn) | 6.6% | 4.14% | 4.46%
O=C(Nc1ccc2nccc(N3CCN4CCC[C@H]4C3)c2c1)c1ccc(Cl)c(Cl)c1 | 1.13% | 1.72% | -1.03%
CC(CCON1C(N)=NC(N)=NC1(C)C)c1ccc(Cl)c(Cl)c1 (stereo not drawn) | 26.6% | 41.4% | 27.7%
Cc1cnc(Nc2ccccc2)nc1NCCC(=O)Nc1ccccc1 | 6.97% | 8.48% | 3.62%
COc1c(C2CCN(CCCCNC(=O)c3cc(-c4ccc(Cl)cc4)[nH]c3C)CC2)ccc2c1CCCC2 | 3.66% | 4.04% | 4.31%
Cc1cccc2nc(-c3ccc(-c4ccc(NC(=O)Nc5cccc(C#N)c5)cc4)s3)[nH]c12 | 9.25% | 6.92% | 8.07%
CCOc1ccc(-c2nc(NC(=O)Cc3cccc(OC)c3)sc2C)cc1 | 5.17% | 7.92% | -0.61%
O=C(/C=C/c1ccc(Cl)c(Cl)c1)NCCCCCN1CCC(NC(=O)Nc2ccccc2Cl)CC1 | 0.63% | 0.55% | 0.27%
C=CCc1cc(Br)ccc1OCCCOc1c(C)nc(N)nc1N | 73.6% | 76% | 57%
Cc1cccc2nc(-c3ccc(-c4ccc(CN5CCN(C6CCN(C)CC6)CC5)cc4)s3)[nH]c12 | 0.65% | 1.2% | -2.96%
CCCCN(Cc1cc(Cl)c(OC)c(OC)c1)c1ccc(C(O)(C(F)(F)F)C(F)(F)F)cc1 | 1.29% | 4.14% | -0.33%
CCC(C)NS(=O)(=O)c1ccc2nc(Nc3ccc(C)cc3)n(C3CCCCC3C)c2c1 (stereo not drawn) | 4.96% | 3.92% | 2.03%
Clc1cc(Cl)c2c(c1)C(NCCCNc1nc3ccccc3[nH]1)CCO2 (stereo not drawn) | 18.5% | 43.3% | 28.1%

Compound | inhibition [1] | inhibition [2] | inhibition [3]
O=C(Cn1c(CCc2cccc(F)c2F)cc(=O)c2ccccc21)N(CCN1CCCC1)Cc1ccc(-c2ccc(C(F)(F)F)cc2)cc1 | 1.56% | 2.33% | 2.03%
CCn1cnc2c(N3CCCCS3(=O)=O)cc(C(=O)N[C@@H](Cc3ccccc3)[C@H](O)CNC3CCOCC3)cc21 | 3.99% | 2.96% | 3.34%
O=C(/C=C/c1ccc(Cl)c(Cl)c1)NCCCCCCN1CCN(C(=O)Nc2cc(F)cc(F)c2)CC1 | 5.47% | 5.75% | 7.38%
Nc1ccc(-c2ccc3ccnc(N)c3c2)cc1 | 0.24% | -0.79% | 1.39%
N#Cc1ccc(-c2ccc(C(=O)NC3CCN(CCN4CCC(c5cn(CCO)c6ccccc56)CC4)CC3)cc2)cc1 | 1.3% | 1.27% | 1.44%
Brc1ccccc1CNc1ccnc(NCCn2ccnc2)n1 | -0.91% | 0.05% | 0.03%
O=C(Nc1ccc2oc(-c3ccc(Br)cc3)nc2c1)c1ccc([N+](=O)[O-])o1 | 10.3% | 6.94% | 6.73%
O=c1ccc2ccc(F)c3c2n1CC3CN1CCC(NCc2cccc(-c3cccs3)c2)CC1 (stereo not drawn) | 6.55% | 8.34% | -6.19%
COc1ccc(N2CCN(c3nc(Nc4ccc(NC(C)=O)cc4)nc(N4CCCC4)n3)CC2)cc1 | 0.68% | 1.16% | 5.96%
Cc1cc(C(F)(F)F)cc(-n2ncc(-c3ccc(C(=O)NCc4ccccc4N)cc3)c2N)n1 | 104% | 98.5% | 57.5%
N#CC(CC(=O)c1ccc(Cl)cc1)c1cccc(F)c1 (stereo not drawn) | 1.46% | -1.27% | 1.13%
Oc1ccc(CCNc2nc(NCc3ccccc3Oc3ccc(C(F)(F)F)cc3)nc(N3CCNCC3)n2)cc1 | -0.98% | -1.74% | -2.4%
CC(C)NCc1ccc(-c2ccc(NC(=O)c3cccc(Cl)c3)cc2)cc1 | -2.83% | -1.18% | -3.53%
Cn1cnc(CCNC(=O)c2ccc(-c3ccc(-c4nc5cc(C(F)(F)F)ccc5[nH]4)s3)cc2)c1 | 2.93% | 3.77% | 3.14%
CCOc1ccc(Br)cc1/C=C/C(=O)Nc1ccc2c(c1)CCCN(C)C2 | 11.6% | 10.4% | 11.8%
O=c1cc(NCCC(CNCCc2ccccc2)NCc2cc(Br)cc(Br)c2)[nH]c2ccccc12 (stereo not drawn) | -5.14% | -3.71% | 2.71%
Cc1ccc2[nH]c(C)cc(=NN=Cc3ccc(Cl)cc3)c2c1 | -0.11% | 0.61% | -1.26%
N#Cc1ccc2[nH]cc(-c3cn4cc(SC5CCCC5)ccc4n3)c2c1 | 0.43% | 1.11% | 1.09%
Cc1noc(C)c1-c1ccc2c(Nc3ccccc3C(C)(C)C)c(C(=O)NCc3ccc(OC(C)C)cc3)cnc2c1 | 3.36% | 4.36% | 5.28%
Cc1ccccc1CN1CCCN(Cc2ccc(C(=O)Nc3ccc(C(C)(C)C)cc3)cc2)CC1 | 6.33% | 3.39% | 3.55%
NC1CCN(Cc2ccc(-c3ccc(-c4nc5cc(F)ccc5[nH]4)cc3)cc2)C1 (stereo not drawn) | 6.38% | 4.78% | -0.01%
Cc1ccc(C(=O)Nc2ccc(C)c(OC3CCN(Cc4ccco4)C3)c2)cc1 (stereo not drawn) | 0.19% | 1.86% | 7.13%
O=C(Nc1ccc(Cn2ncc(N3CCCNCC3)c(Cl)c2=O)cc1)Nc1cccc(SC(F)(F)F)c1 | 0.84% | 1.25% | 0.05%
